Results on 42 sequences are retold here after publication PMC10726135, “HNF4α isoforms regulate the circadian balance between carbohydrate and lipid metabolism in the liver”.

Whole data set: some 18,000 sequences, median “log2 normalized intensity” near 0.39, cut for the highest 2% near 6.6. Many of the other results were omitted from the sample, so the highest values are more common in it than they were.

For this test, the target named is T1, HNF4alpha2 (COS-7 nuclear extract) (Homo sapiens, UniProt P41235 1-474).
T1 sequence: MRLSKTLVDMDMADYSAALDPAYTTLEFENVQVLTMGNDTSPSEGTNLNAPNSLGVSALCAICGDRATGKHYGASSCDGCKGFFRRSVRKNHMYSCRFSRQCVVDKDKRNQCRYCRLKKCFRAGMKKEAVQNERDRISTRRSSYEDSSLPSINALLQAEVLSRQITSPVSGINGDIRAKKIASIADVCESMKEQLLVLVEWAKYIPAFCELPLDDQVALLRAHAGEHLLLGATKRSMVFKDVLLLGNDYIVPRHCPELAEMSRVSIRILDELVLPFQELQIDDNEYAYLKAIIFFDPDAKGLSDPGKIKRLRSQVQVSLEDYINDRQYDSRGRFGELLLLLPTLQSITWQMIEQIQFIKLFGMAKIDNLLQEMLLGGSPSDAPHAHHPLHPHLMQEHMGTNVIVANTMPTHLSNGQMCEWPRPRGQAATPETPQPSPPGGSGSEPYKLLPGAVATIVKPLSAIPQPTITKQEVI
The experiment in a line: protein-binding microarray; COS-7 nuclear extract on double-stranded Agilent 4x180k PBM; binding buffer, salt, pH and temperature not given in the material; high values mean tight binding. The note with it: chain copies: 2; label: 3' end of strand 1 on the slide; dsDNA, one strand shown. Summed up:
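Binding signal is the background-corrected, normalized gProcessedSignal calculated by Agilent software. It was measured by applying nuclear extracts of COS-7 cells transiently transfected with a human HNF4α isoform expression vector to a custom Agilent SurePrint G3 4x180k array of ~44,000 double-stranded ~60-nt test sequences in quadruplicate, then imaging bound HNF4α on an Agilent G2565CA scanner at 2-µm resolution.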
On to “TTGAACCTTGGGTCTGTAATCTCACAACTCGCCTAGGGAGATTAGAGTATCGGTCGA”, for which the binding signal was 1.47 log2 normalized intensity. Under “ACAGGGCTTGGGGTGGGGTTGGAGTCCAGAGCCTAGGGAGATTAGAGTATCGGTCGA” stands 1.25 log2 normalized intensity. In the case of “ATCCAGTAGAGGGCATAGCAGATAAGCATTGCCTAGGGAGATTAGAGTATCGGTCGA”, the binding signal came out at -0.984 log2 normalized intensity. Under “TGAGGCCCCAGTGTCAATTCTCATTCATCCGCCTAGGGAGATTAGAGTATCGGTCGA” stands -0.225 log2 normalized intensity; under “TAGACCAGCCAATTCTACTGGAAGTAGGTAGCCTAGGGAGATTAGAGTATCGGTCGA”, 0.854 log2 normalized intensity; under “AAGAGCTGAGGAAGTGCTGACCTTTGGTCTGCCTAGGGAGATTAGAGTATCGGTCGA”, 7.29 log2 normalized intensity.

In the case of “TTTTTTTTTTGAGATGGAATCTTGCCCTGTGCCTAGGGAGATTAGAGTATCGGTCGA”, the binding signal worked out at 3.18 log2 normalized intensity. In the case of “GACCATGTGATGTGAAGAGTGTGGACTTTCGCCTAGGGAGATTAGAGTATCGGTCGA”, the binding signal turned out to be 4.26 log2 normalized intensity. Under “AGGAGATGTGGTGGACTTTAACGACCTTTGGCCTAGGGAGATTAGAGTATCGGTCGA” stands 4.66 log2 normalized intensity; under “TGATTTGTATGATCTTGGGTATATCCTTTAGCCTAGGGAGATTAGAGTATCGGTCGA”, 1.54 log2 normalized intensity; under “TCTTCTTCTGGGGACTTCGGTCTTTTTTCTGCCTAGGGAGATTAGAGTATCGGTCGA”, 2.18 log2 normalized intensity. Under “CTCTTTGGTGCAAAGGTCAGGACAAGGCTCGCCTAGGGAGATTAGAGTATCGGTCGA” stands 4.3 log2 normalized intensity; under “TTTGGAGTTTGACCTGGAGCCAGGGCCTTTGCCTAGGGAGATTAGAGTATCGGTCGA”, 3.11 log2 normalized intensity. Under “CAGCAATCACCTACCCCCAGATTCTCTGTTGCCTAGGGAGATTAGAGTATCGGTCGA” stands 2.35 log2 normalized intensity. For the sequence “CCAGTGAGACCCATTTTGGACTTTGACCTCGCCTAGGGAGATTAGAGTATCGGTCGA”, the binding signal came out at 11.9 log2 normalized intensity. Under “CACAGCTCGACCTTTGACCTTCGGCTTCCCGCCTAGGGAGATTAGAGTATCGGTCGA” stands 8.84 log2 normalized intensity; under “AGATATCAGAAATGCATGAGTGACCTTTATGCCTAGGGAGATTAGAGTATCGGTCGA”, 4.97 log2 normalized intensity.

Regarding “GACCTTTGCCCTCTGGCCCTTAAAGGCTTTGCCTAGGGAGATTAGAGTATCGGTCGA”, the binding signal stood at 6.99 log2 normalized intensity.

As for “GAGTGACCTGGTATTGCAAGTATTTCACCCGCCTAGGGAGATTAGAGTATCGGTCGA”, the binding signal was found to be 1.57 log2 normalized intensity.

Regarding “GAGCAGGGTATCAGTTGAACAGAATAGAGGGCCTAGGGAGATTAGAGTATCGGTCGA”, the binding signal was -0.996 log2 normalized intensity. Under “AGGGAATTTCTAGGTTTGATCTTTGCCCTAGCCTAGGGAGATTAGAGTATCGGTCGA” stands 6.85 log2 normalized intensity; under “GTCCAAGATGGCAATGTTCCTGCTCTGTCAGCCTAGGGAGATTAGAGTATCGGTCGA”, -0.996 log2 normalized intensity; under “AGAAGCCACTGCGACCTTTGCCCTCCCTAAGCCTAGGGAGATTAGAGTATCGGTCGA”, 7.38 log2 normalized intensity. The same measure for “CTAAAAACATTGTGGAGCTCATGTAAGGTCGCCTAGGGAGATTAGAGTATCGGTCGA”: 1.62 log2 normalized intensity. As to “CCTTTGAGGAGGCCTTTCCTGACCCCTCCTGCCTAGGGAGATTAGAGTATCGGTCGA”, the binding signal is 4.34 log2 normalized intensity. The same measure for “GTTAAAGTTGCCTGATGACAACTGAATGTGGCCTAGGGAGATTAGAGTATCGGTCGA”: 0.26 log2 normalized intensity; for “GTCCCAGGGCAAAGGTCACCAGCTAAGCTGGCCTAGGGAGATTAGAGTATCGGTCGA”: 5.83 log2 normalized intensity. Under “TGCAGCCCTGCCACTCTTTTTTAGACTTTGGCCTAGGGAGATTAGAGTATCGGTCGA” stands 3.72 log2 normalized intensity. Turning to “CACAAATTGGAGAGCATCTTGGACTTGGGAGCCTAGGGAGATTAGAGTATCGGTCGA”, the binding signal came out at 2.73 log2 normalized intensity.

For “ATCTCCCAGTTCTTTTGACCTTTGCCTCATGCCTAGGGAGATTAGAGTATCGGTCGA”, the binding signal was 7.95 log2 normalized intensity. The same measure for “TGGGAGACATTCCTTCAGCGTGAACTTTGAGCCTAGGGAGATTAGAGTATCGGTCGA”: 6.72 log2 normalized intensity; for “AGACATCGACCTTTGTGGGCTTCAGACATTGCCTAGGGAGATTAGAGTATCGGTCGA”: 1.71 log2 normalized intensity. The same measure for “GTTACCTTGGGGTCAAAGTACATCCCCTAAGCCTAGGGAGATTAGAGTATCGGTCGA”: 6.4 log2 normalized intensity. Under “CAATTAGAGCAAAGGTTACTGCAGAGAAGAGCCTAGGGAGATTAGAGTATCGGTCGA” stands 1.54 log2 normalized intensity; under “GCCCCAGCTCGCTCAGCTGGTTGCCCCTTTGCCTAGGGAGATTAGAGTATCGGTCGA”, 4.14 log2 normalized intensity. “CCTGTCCAAAGGTCATCTGTCACTCTAGATGCCTAGGGAGATTAGAGTATCGGTCGA”: the binding signal is 5.47 log2 normalized intensity. The same measure for “ACACAGGACTTGATCCAGGGCAAAGGTCATGCCTAGGGAGATTAGAGTATCGGTCGA”: 7.38 log2 normalized intensity; for “AACGGCCCAGGGTTAGAGGATGACCTTCCCGCCTAGGGAGATTAGAGTATCGGTCGA”: 2.99 log2 normalized intensity. Under “GAATGCAACCACACCAACATGGACTTTGTCGCCTAGGGAGATTAGAGTATCGGTCGA” stands 6.09 log2 normalized intensity.

Consider “CCTTTTTGGAATGTGTTTGCATGACTCATAGCCTAGGGAGATTAGAGTATCGGTCGA”, for which the binding signal worked out at 1.77 log2 normalized intensity. For the sequence “TGTGATGTGAAGAGTGTGGACTTTCACCTCGCCTAGGGAGATTAGAGTATCGGTCGA”, the binding signal worked out at 8.12 log2 normalized intensity. The same measure for “GTCACCCTCCCCGCCACCCCCCAGAGGGCCGCCTAGGGAGATTAGAGTATCGGTCGA”: 6.08 log2 normalized intensity.
